A selection: hits, their analogues and other compounds. The true share with any hit is near 2.2%.
Abeta rescue: restores growth of yeast expressing A-beta42 peptide; 0.063% of 410,000 active; AID 1347071; yeast expressing A-beta42, growth rescue, OD600, 48 h; response scale: 0% DMSO, 100% iron-clioquinol control; Potency, µM (doses to about 46.1 µM), hits mostly activators; further: nearly all actives have a fitted effect of over 55% in size
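Yeast A-beta toxicity model in growth medium with pinned compounds, 48 h at 30 C; growth read as absorbance at 600 nm. Normalized to FeCl3/clioquinol equimolar mix (positive) and DMSO (negative).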
TDP43 rescue: inhibitors of TDP-43 toxicity in yeast | TDP-43 expressing yeast growth rescue, BacTiter-Glo, 24 h | Potency, µM (series often up to 46.1 µM), inactives show top-dose growth rescue (activation), actives largely listed as activators | 1.8% of 410,000 active | AID 652104; further: % of control where 0% means no effect; nearly all actives have a fitted effect of over 50% in size
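Growth rescue of TDP-43-toxic yeast measured as ATP luminescence (BacTiter-Glo). Cells grown to mid-log in raffinose, induced in galactose at OD600=0.02, exposed to compound 24 hr at 30 deg C.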
aSyn rescue: rescues yeast growth from alpha-synuclein toxicity; 0.14% of 370,000 active; Yeast expressing alpha-synuclein, growth rescue, BacTiter-Glo, 24 h; AID 652106; Potency, µM (doses to about 46.1 µM), without a hit: at the highest dose growth rescue (activation), most hits filed as activators; further: % of control where 0% means no effect; nearly all actives have a fitted effect of over 65% in size
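Galactose-induced alpha-syn yeast (OD600=0.02, raffinose-pregrown) + pinned cpd, 24 hr, 30 deg C; growth by BacTiter-Glo luminescence. Growth restoration scores as activation.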
Mito fusion yeast: blocks mitochondrial division or promotes mitochondrial fusion; 0.23% of 320,000 active; Potency, µM (top dose mostly 46.1 µM), without a hit: at the highest dose growth rescue (activation), usual class: activators; S. cerevisiae fusion-defective mutant growth rescue, CellTiterGlo 48 h; further: % of control where 0% means no effect; nearly all actives have a fitted effect of over 45% in size
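Luminescent cell viability in 1536-well qHTS format served as the measure of rescued growth in ts fusion-mutant S. cerevisiae cultured on non-fermentable YPEG for 48 hours at 37C.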
FUS yeast rescue: suppressors of FUS proteinopathy in yeast | S. cerevisiae FUS-expressing, growth rescue, OD600, 24 h | Potency, µM (highest dose often 76.6 µM), most hits filed as activators | 0.24% of 390,000 active | AID 1347120;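 further: plate controls were DMSO vehicle for no effect and reference control for full effect; nearly all actives have a fitted effect of over 55% in size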
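Quantitative HTS measuring growth restoration of FUS-toxic yeast. Galactose-induced cells (OD 0.005) were exposed 24hr at 30C to compounds at several concentrations, then absorbance at 600 nm was recorded.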
Numbers without * were called inactive; i = inactive; ? = inconclusive; nt = not tested or not shown; ! = repeats disagree. The call rests on the fitted dose curve; in most records, active means well fitted curve in the direction sought with a large enough effect; inconclusive means small, poorly fitted or top-dose-only effect, or another doubt; inactive means no such curve, though single readings can be large; an effect the other way counts as inactive or inconclusive. Potency means the concentration at half of the fitted maximal effect.

SMILES	Abeta rescue	TDP43 rescue	aSyn rescue	Mito fusion yeast	FUS yeast rescue
c1ccc(-c2cc3nc(NCc4ccc5c(c4)OCO5)ccn3n2)cc1	?	14µM*	14%	nt	?
CSCCC(NS(=O)(=O)c1ccc2c(c1)oc(=O)n2C)C(=O)N1CCN(c2cccc(Cl)c2)CC1 (configuration not stated)	i	-7%	nt	nt	i
Cc1ccc(S(=O)(=O)C(CNC(=O)c2ccc(C(F)(F)F)cc2)c2ccco2)cc1 (configuration not stated)	i	-22%	nt	nt	?
Cc1cc(C)c2cc(C#N)c(NCCCN)nc2c1	i	-3%	-5%	nt	i
COc1cccc2cc(/C(=N/O)c3ccccc3)oc12	i	11µM*	16%	13%	i
Cc1c(C(=O)NCCSCc2c(F)cccc2Cl)cnn1-c1ccc(Cl)cc1	i	20µM*	-1%	-13%	i
CC(=O)Nc1cccc(C(=O)/C=C/c2cccs2)c1	i	23%	2%	10µM*	nt
N/C(=N\OC(=O)CCC1CCCC1)c1ccc(Br)cc1	i	6.3µM*	-50%	-3%	nt
CCOC(=O)CSCC(=O)N1CCC(Cc2ccccc2)CC1	i	?	5%	4%	i
Cc1ccc(C)n1-c1nnc(N2CCC(C(=O)Nc3ccccc3Br)CC2)s1	i	?	nt	nt	i
Cc1ccc2nc(NC(=O)CCn3cccc3)sc2c1	i	17%	12%	6%	i
CN(C(=O)COc1cc(=O)n(C)c2ccccc12)c1ccc(Cl)cc1	i	-2%	1%	0%	i
O=C(c1cc2ccc3cccnc3c2[nH]1)N1CCN(c2cccc(Cl)c2)CC1	i	13µM*	nt	nt	?
CCCCCCCCCc1conc1C(=O)/C=C/c1ccco1	i	14%	1%	nt	i
Cc1ccc(OCc2nn3c(C4CCCCC4)nnc3s2)cc1	nt	nt	nt	nt	i
Cn1nccc1-c1ccc(C(=O)NCc2ccc(Cl)cc2)c2occc12	i	22µM*	6%	nt	?
COc1ccccc1N1CCN(c2ncnc3c2cnn3C)CC1	i	?	nt	nt	i
Cc1cc(Nc2cccc(Cl)c2)nc2ccc(NC(=O)c3cccnc3)cc12	i	24%	nt	nt	i
CCOc1ccccc1CNC(=O)CCCN1C(=O)CCn2nc(-c3cccn3C)cc21	i	0%	nt	nt	i
COc1ccc(Nc2ccc(C(=O)O)cc2[N+](=O)[O-])cc1	i	?	4%	1%	i
Cc1noc2ncnc(Sc3ccc(Cl)cc3)c12	i	6.3µM*	-4%	-21%	i
Cc1csc(N/N=C/c2ccccc2F)n1	i	?	-1%	-17%	i
CC(=O)c1sc2nc(-c3ccc(C)cc3)c3c(c2c1N)CCCC3	i	11%	1%	16µM*	nt
Cc1cccc(C)c1NC(=O)C(c1ccccc1)n1c(=O)c(-c2cc3ccccc3[nH]2)nc2ccccc21 (configuration not stated)	?	?	0%	nt	i
O=C(NCc1ccc2c(c1)OCO2)c1ccc2c(c1)OCCO2	?	25µM*	-23%	-29%	i
SMILES	Abeta rescue	TDP43 rescue	aSyn rescue	Mito fusion yeast	FUS yeast rescue
COc1ccc(-c2cc3nc(C)cc(N4CCN(C(=O)c5ccoc5)CC4)n3n2)cc1	i	?	-1%	nt	i
COc1ccc(S(=O)(=O)NCC(c2cccs2)S(=O)(=O)c2ccccc2)cc1OC (configuration not stated)	i	3.2µM*	nt	nt	i
COc1ccc(CCN2C(=O)CN(C3CCCCCC3)C(=O)C2c2ccc(Cl)cc2)cc1OC (configuration not stated)	i	9%	nt	nt	i
Cc1ccc(-c2nc3ccccn3c2Nc2ccccc2)o1	i	9%	-16%	2%	i
CCOc1ccc(NS(=O)(=O)c2cc(NC(=O)c3cccc(C)c3)ccc2Cl)cc1	i	-24%	1%	22µM*	?
Cc1ccccc1-c1nc2cc(Cl)ccc2c(=O)o1	i	8%	-2%	15%	i
CCc1sc(C(=O)NCc2ccco2)cc1Br	i	16µM*	-12%	-4%	i
CCc1cccc(Nc2c3c(nc4ncnn24)CCC3)c1	i	18µM*	2%	17%	i
Fc1cccc(Cl)c1CSc1nnc(CNc2ccccc2)o1	i	18µM*	?	22%	i
Cc1ccc(Cl)cc1N1CCN(C(=O)c2cc3ccc4cccnc4c3[nH]2)CC1	i	20µM*	nt	nt	i
COc1ccc(-c2cc(=Nc3ccc(C(=O)O)cc3)c3cc(C)ccc3o2)cc1	i	18µM*	11%	7%	i
CN(C)c1ccc(CNC(=O)C(Cc2ccccc2)NS(=O)(=O)c2ccc3c(c2)oc(=O)n3C)cc1 (configuration not stated)	i	15%	nt	nt	i
Cc1ccc(-c2ccc(=O)n(C(C)C(=O)Nc3ccccc3Cl)n2)cc1C (configuration not stated)	i	23%	nt	nt	i
CCCCN(CC)CCCNC(=O)c1cn(CC)c2ccc(S(=O)(=O)N3CCOCC3)cc2c1=O	i	3%	nt	nt	i
CC1(C(=O)NCc2ccc(C(F)(F)F)cc2)CCN1Cc1c(F)cccc1F (configuration not stated)	i	-8%	12%	nt	i
Cc1ccc(Cl)cc1N1CCN(C(=O)c2noc(C)c2[N+](=O)[O-])CC1	i	13µM*	2%	?	i
O=C(CSCC(=O)N1CCCCC1)Nc1nc(-c2ccc(Cl)s2)cs1	i	20µM*	-12%	6%	i
O=C(Cn1ncc2c1-c1ccccc1OC2)N1CCN(c2ccccc2F)CC1	i	23%	nt	nt	i
COc1ccccc1CNC(=O)CCn1c(=O)c2ccccc2n(CC(=O)Nc2ccc(C)cc2Cl)c1=O	i	-20%	nt	nt	i
CSc1ccccc1-n1nnnc1SCc1ccccc1	i	13µM*	0%	27%	i
C#CCOCCOCCOCCNc1nc(N2CCN(C(=O)CCCCCCCCCCNC(=O)Cn3cc(C[C@@H](C)O)nn3)CC2)nc(N2CCN(C(=O)CCCCCCCCCCNC(=O)[C@H](CCCCN)n3cc(CCCC(=O)O)nn3)CC2)n1	i	-21%	-16%	-4%	?
CCCCCCCCCCS(=O)(=O)N/N=C/c1ccc(O)cc1	i	14µM*	?	24%	i
Cc1ccc2c(c1)-c1c(cnn1CC(=O)N(Cc1ccco1)C1CCCCC1)CO2	i	35µM*	15%	24%	i
O=C(c1ccco1)N1CCN(S(=O)(=O)c2cc(Cl)ccc2Cl)CC1	i	18µM*	13%	2%	i
COCc1cc(C)nc2sc(C(=O)OC)c(N)c12	i	13µM*	1%	-4%	i
CCOC(=O)N1CCN(C(=O)C[C@@H]2C[C@@]3(C(=O)OCC)CCC=C3N(Cc3ccccc3)C2=O)CC1	i	23%	0%	nt	i
Cc1c(C(=O)N2CCN(S(C)(=O)=O)CC2)oc2ccccc12	i	-14%	-8%	7%	i

Screening results (PubChem BioAssay)
